# Data taken from the supplement of paper PMC5641865, “A screen for kinase inhibitors identifies antimicrobial imidazopyridine aminofurazans as specific inhibitors of the Listeria monocytogenes PASTA kinase PrkA” (The Journal of Biological Chemistry, 2017).
# ± gives the standard deviation of the averaged measurements.
# System: Listeria monocytogenes 10403S
# Assay: growth inhibition relative to ceftriaxone-alone control; higher = stronger potentiation of ceftriaxone growth inhibition
# Settings: 10 µM; ceftriaxone 1 ug/ml; 12 h
# 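Further: End-point A600 read in BHI broth at 37 °C with 2% DMSO, inhibition computed as (1 − OD with compound plus ceftriaxone ÷ OD with ceftriaxone only) × 100.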
row,Compound,growth inhibition [%]
1,COc1cc2ncnc(Nc3cccc(Br)c3)c2cc1OC,36.1 ± 16
2,CCn1c(-c2nonc2N)nc2c(C#CC(C)(C)O)nc(OC[C@@H](N)c3ccccc3)cc21,71.3 ± 3.1
3,O=C1Nc2ccccc2/C1=C1/Nc2ccccc2C1=O [Indirubin],-11.4 ± 11
4,Fc1ccc(-c2nn3ncccc3c2-c2ccnc(Nc3ccc4c(c3)OCCO4)n2)cc1,-7.99 ± 5.2
5,C=CC(=O)Nc1cccc(Oc2nc(Nc3ccc(N4CCN(C)CC4)cc3)ncc2Cl)c1,13.3 ± 3.3
6,COc1cc(CCc2cc(NC(=O)c3ccc(N4CC(C)NC(C)C4)cc3)n[nH]2)cc(OC)c1 (stereo not drawn),38.3 ± 21
7,Cc1cc(-c2ccccn2)cc(C)c1/C=C/c1cncc(-c2nn[nH]n2)c1,-7.47 ± 9.6
8,CCC[C@H](NC(=O)/C(C#N)=C/c1cccc(Br)n1)c1ccccc1,99.32 ± 0.54
9,Oc1cccc(-c2nc(N3CCOCC3)c3oc4ncccc4c3n2)c1,22.4 ± 24
10,CC[C@@H]1C(=O)N(C)c2cnc(Nc3ccc(C(=O)N[C@H]4CC[C@H](N5CCN(CC6CC6)CC5)CC4)cc3OC)nc2N1C(C)C [BI6727 (Volasertib)],56.9 ± 16
11,COc1cccc(-n2ncc3c(N/N=C/c4ccncc4)ncnc32)c1,-5.6 ± 4.6
12,COc1cccc(-n2nc(C)c3c(N/N=C(\C)c4ccncc4)ncnc32)c1,-12.5 ± 20
13,COc1cc2ncnc(Nc3cccc(Cl)c3)c2cc1OC [AG-1478 (Tyrphostin AG-1478)],31.5 ± 11
14,COc1ccc2cc(-c3c(-c4ccncc4)nc(-c4ccc([S+](C)[O-])cc4C)n3C)ccc2c1 (stereo not drawn),17.6 ± 9
15,Cc1ccc([N+](=O)[O-])cc1S(=O)(=O)N(C)/N=C/c1cnc2ccc(Br)cn12,2.5 ± 4.3
16,[O-][S+]1CCN(Cc2ccc(-c3ccc4ncnc(Nc5ccc(OCc6cccc(F)c6)c(Cl)c5)c4c3)o2)CC1,-4.71 ± 1.9
17,COc1cc(N2CCN(C(C)C)CC2)ccc1Nc1nc(Nc2cccc3ncccc23)c2cc[nH]c2n1,-2.19 ± 2.3
18,CCc1cccc(CC)c1NC(=O)N1Cc2[nH]nc(NC(=O)c3ccc(N4CCN(C)CC4)cc3)c2C1,33.1 ± 4.9
19,NC(=O)c1sc(-n2cnc3ccccc32)cc1OCc1ccccc1Br,-4.4 ± 0.65

row,Compound,growth inhibition [%]
1,O=C1NC(=O)/C(=C/c2ccc(-c3ccc(F)cc3O)o2)S1,70.7 ± 9.8
2,OCCCNc1nccc(-c2c(-c3ccc(F)cc3)nn3cc(C(F)(F)F)ccc23)n1,15.6 ± 7.1
3,S=C(NCc1ccc2c(c1)OCO2)N1CCN(c2ncnc3c2oc2ccccc23)CC1 [Amuvatinib (MP-470)],11.7 ± 22
4,C[C@@H]1CN(CC(=O)Nc2ccc3c(c2)Cc2cccc(-c4cc(=O)cc(N5CCOCC5)o4)c2S3)C[C@H](C)O1,27.5 ± 4.1
5,CNC(=O)c1sc(-n2cnc3cc(OC)c(OC)cc32)cc1OCc1ccccc1C(F)(F)F,-11 ± 18
6,COc1cccc(-n2ncc3c(N/N=C/c4ccc(C(=O)NCCN(C)C)cc4)ncnc32)c1,0.231 ± 2.8
7,COc1ccc(C2=C(N3CCc4ccccc43)C(=O)NC2=O)cc1,-2.53 ± 0.37
8,COc1cc(C)c(N(C)C(=O)CN(C)C)cc1Nc1nc(Nc2cccc(F)c2C(N)=O)c2cc[nH]c2n1,-0.447 ± 1
9,COC(=O)Nc1ccc(-c2nc(N3CCOCC3)c3cnn(C4CCN(Cc5cccnc5)CC4)c3n2)cc1,33.8 ± 29
10,CCc1nn2ncccc2c1-c1ccnc(NC2CC2)n1,-4.93 ± 3
11,COc1cc2c(N3CCN(C(=O)Nc4ccc(OC(C)C)cc4)CC3)ncnc2cc1OCCCN1CCCCC1 [Tandutinib (MLN518)],32.3 ± 18
12,NS(=O)(=O)c1ccc(Nc2cc(-c3cccc(O)c3)n[nH]2)cc1,10.9 ± 3.9
13,CCOc1cc2ncc(C#N)c(Nc3ccc(F)c(Cl)c3)c2cc1NC(=O)/C=C/CN(C)C [Pelitinib (EKB-569)],14.9 ± 10
14,CC(C)(C)Cn1c(N)nc2ccc(-c3[nH]c(C(C)(C)C)nc3-c3ccc(F)cc3)nc21,97.5 ± 1.3
15,NS(=O)(=O)c1ccc(N/N=C2\C(=O)Nc3ccc(Cl)cc32)cc1,-12.5 ± 11
16,COC(=O)c1ccc2c(C(=Nc3ccc(N(C)C(=O)CN4CCN(C)CC4)cc3)c3ccccc3)c(O)[nH]c2c1 [BIBF1120 (Vargatef)],21.6 ± 14
17,CO[C@@H](C(=O)N1Cc2[nH]nc(NC(=O)c3ccc(N4CCN(C)CC4)cc3)c2C1)c1ccccc1,45.2 ± 16
18,COc1cc2c(cc1Nc1nc(Nc3ccsc3C(N)=O)c3cc[nH]c3n1)N(C(=O)CN(C)C)CCC2(C)C,-4.89 ± 0.71
19,COc1cc2c(Oc3ccc4[nH]c(C)cc4c3F)ncnc2cc1OCCCN1CCCC1 [Cediranib (AZD2171)],46 ± 7.5
